These results are taken from PubChem BioAssay AID1845224 (National Center for Advancing Translational Sciences (NCATS), 2023).

Inconclusive results are not listed. Where a call stands in place of a potency, no number is given. Activity calls are given as the source filed them. Calls come from the whole dose curve; as a rule, active = well fitted curve in the direction sought with a large enough effect; inconclusive = small, poorly fitted or top-dose-only effect, or another doubt; inactive = no such curve, though single readings can be large or run the other way.

This assay deals with NanoLuc luciferase (engineered Oplophorus gracilirostris luciferase). Briefly: Confirmatory Nanoluciferase (NLuc) qHTS assay for identification of artifact compounds. To be noted: secreted NLuc in S16 cell medium, luminescence, 5 min; series mostly up to 39 µM. In a few lines:
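Conditioned medium from NLuc-expressing S16 cells (diluted 1:55) was incubated with compounds for 15 min at room temperature. Nano-Glo substrate (1:100) was then added, and luminescence was read after 5 min.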
A general note: In qHTS, concentration-response curves come from the screen itself.
Take `C[C@H](CCC(=O)O)[C@H]1CCC2C3CC[C@@H]4C[C@H](O)CC[C@]4(C)C3CC[C@@]21C` (stereo partly drawn): the Potency entry was “inactive”. `Cc1ccc(-c2nc(=Nc3ccccc3)sn2-c2ccccc2)cc1`: the Potency entry is “inactive”.

Take `CO[C@H]1C[C@H](O[C@H]2[C@H](C)[C@@H](O[C@@H]3O[C@H](C)C[C@H](N(C)C)[C@H]3O)[C@@H](C)C[C@]3(CO3)C(=O)[C@H](C)[C@@H](O)[C@@H](C)[C@@H](C)OC(=O)[C@@H]2C)O[C@@H](C)[C@@H]1O`: the Potency entry is “inactive”. In the case of `COc1ccc(-c2cc(C(=O)Nc3cc(C(F)(F)F)ccc3Cl)no2)cc1`, the Potency result is “inactive”. Turning to `O=C(Nc1sc2c(c1-c1nc3ccccc3s1)CCNC2)C(F)F`, the Potency entry was “inactive”. For the compound `CC1=CC23C(=O)C(C=C(CO)[C@@H](O)[C@]2(O)[C@H]1O)[C@H]1[C@@H](C[C@H]3C)C1(C)C` (stereo partly drawn), the Potency entry was “inactive”. For the compound `COc1ccc(OC(=O)c2nc(SCc3ccccc3F)ncc2Cl)cc1`, the Potency result was “inactive”. As for `COc1ccc(NC(=O)Cn2c(=O)n(CCc3ccccc3)c(=O)c3c4c(sc32)CCCC4)cc1`, the Potency entry was “inactive”. As for `COC(=O)c1scc(-c2ccc(C)cc2)c1S(=O)(=O)Nc1cc(Cl)ccc1C`, the Potency entry is “inactive”.

Consider `COc1ccc(CC(=O)Nc2nc3c(s2)CCCC3)cc1`, for which the Potency entry was “inactive”. For the compound `CCCC(=O)Nc1cc2nn(-c3ccccc3)nc2cc1C`, the Potency entry was “inactive”. For `O=c1c2ccccc2nc2sc(Nc3ccc(Br)cc3)nn12`, the Potency result was “inactive”. Consider `Clc1ccc(CNc2cc(-c3ccc4c(c3)OCO4)ncn2)cc1`, for which the Potency entry was “inactive”. Regarding `CCOC(=O)C1CCN(C(=O)Cn2c(=O)oc3cc(S(=O)(=O)N4CCC(C)CC4)ccc32)CC1`, the Potency result is “inactive”. With `CC1(C)OC2CC(=O)OCC23C1CC(=O)C1(C)C3CC[C@@]2(C)[C@H](c3ccoc3)OC(=O)C3OC312` (stereo partly drawn), the Potency result was “inactive”. As to `CSc1ccc2nc(Nc3nnc(-c4cccs4)o3)sc2c1`, the Potency result was “inactive”. `CCN(CCCNC(=O)CSc1cc(=O)n(C)c2ccccc12)c1ccccc1`: the Potency entry is “inactive”. Consider `O=C(Nc1ccccn1)c1sc2ccc([N+](=O)[O-])cc2c1Cl`, for which the Potency entry was “inactive”. The same measure for `CCc1ccc2oc(C(=O)Nc3cc(Cl)ccc3OC)cc(=O)c2c1`: “inactive”; for `CC(Sc1oc(-c2cccs2)nc1S(=O)(=O)c1ccccc1)c1ccccc1` (stereo not drawn): “inactive”. In the case of `N#Cc1cccc(-c2ccc(NC(=O)c3cccs3)cn2)c1`, the Potency result is “inactive”.

On to `COc1ccc(NC(=O)CSc2c3c(nc4ccccc24)CCC3)cc1Cl`, for which the Potency result is “inactive”. Turning to `CC1CCN(c2ccc(-c3cccc(NS(=O)(=O)c4ccc(F)cc4F)c3)nn2)CC1`, the Potency result is “inactive”. On to `COc1ccc(-c2nc3cccc(C)n3c2Nc2ccc(C)cc2)cc1`, for which the Potency entry is “inactive”.

As for `CCCCCCCCCCCCCC(=O)N[C@@H](C)[C@H](O)c1ccccc1`, the Potency entry was “inactive”. As for `COc1ccc(CC(N)C(=O)N[C@H]2[C@@H](O)[C@H](n3cnc4c(N(C)C)ncnc43)O[C@@H]2CO)cc1` (stereo partly drawn), the Potency result was “inactive”. The same measure for `Cc1cccn2c(=O)c3cc(C(=O)NCc4ccccc4)c(=N)n(CCOCCO)c3nc12`: “inactive”; for `CCCN(CCC)CCNC(=O)CN1C(=O)COc2ccc(S(=O)(=O)N3CCC(C)CC3)cc21`: “inactive”.
